Common to all, as to test: thermal shift delta Tm vs DMSO control; higher = stronger stabilization (binding)
Details in all cases: 12.5 µM; protein concentration 2 µM

The subject of one assay is LOC_OS01G01410-cb001. The method in brief: (§1)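 Rice kinase domain constructs, made in E. coli and purified, were placed in 96-well plates at 2 μM in 19.5 μl of 100 mM potassium phosphate pH 7.5, 150 mM NaCl, 10% glycerol and 5 × SYPRO Orange, with compound in DMSO. A temperature ramp from 25°C to 95°C at 0.05°C/s was used for differential scanning fluorimetry. The melting temperature shift is a triplicate mean compared with DMSO-only protein, derived from Boltzmann fits.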

For a further assay, the system named is LOC_OS01G02750-cb003. The method in brief:
as §1

For another assay, the system named is LOC_OS01G10900-cb004. A digest of the protocol: as §1
For a further assay, the system named is LOC_OS01G13800-cb001. A digest of the protocol: as §1
A further assay deals with LOC_OS01G14860-cb001. The method in brief:
as §1

For another assay, the system named is LOC_OS01G21960-cb002. The method in brief:
as §1

The subject of another assay is LOC_OS01G39600-cb002. The method in brief:
as §1

For a further assay, the system named is LOC_OS01G48390-cb002. The method in brief:
as §1

A further assay has as its system LOC_OS01G51400-cb002. A digest of the protocol: as §1
The next assay deals with T1, LOC_OS01G52050-cb004.
T1 sequence (whole entry): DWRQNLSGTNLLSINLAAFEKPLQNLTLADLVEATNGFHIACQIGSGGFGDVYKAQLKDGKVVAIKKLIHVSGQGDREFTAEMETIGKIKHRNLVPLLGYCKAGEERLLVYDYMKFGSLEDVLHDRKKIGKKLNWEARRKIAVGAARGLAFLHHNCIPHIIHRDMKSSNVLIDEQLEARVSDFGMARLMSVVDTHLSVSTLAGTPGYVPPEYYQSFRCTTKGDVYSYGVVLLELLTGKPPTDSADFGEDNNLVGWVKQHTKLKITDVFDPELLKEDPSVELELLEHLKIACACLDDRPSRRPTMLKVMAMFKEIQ
The method in brief: as §1
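Also: purified Escherichia coli-expressed rice kinase domain construct.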

Regarding `CN1CCN(c2nc(C3=C(c4c[nH]c5ccccc45)C(=O)NC3=O)c3ccccc3n2)CC1` [Sotrastaurin], the “thermal shift delta Tm” value with LOC_OS01G01410-cb001 was 0.84 °C; in the assay on LOC_OS01G02750-cb003, 3.23 °C; in the assay with LOC_OS01G10900-cb004 it was 0.77 °C; in the assay on LOC_OS01G13800-cb001 it was 0.15 °C; with LOC_OS01G14860-cb001, 3.2 °C; in the assay with LOC_OS01G21960-cb002, 2.53 °C. The “thermal shift delta Tm” value in the assay with LOC_OS01G39600-cb002 was 3.02 °C; with LOC_OS01G48390-cb002 it was 2.55 °C; in the assay on LOC_OS01G51400-cb002, 0.38 °C; with LOC_OS01G52050-cb004, -0.06 °C.
In the case of `CCn1cc(-c2ccnc3[nH]c(-c4cccc(CN(C)C)c4)cc23)c(-c2ccc(NC(=O)N(C)C)cc2)n1`, the “thermal shift delta Tm” value with LOC_OS01G01410-cb001 stood at 0.68 °C; in the assay with LOC_OS01G02750-cb003 it was 2.48 °C; with LOC_OS01G10900-cb004 it was 1.01 °C; in the assay with LOC_OS01G13800-cb001, 0.47 °C; with LOC_OS01G14860-cb001 it was 2.81 °C; in the assay on LOC_OS01G21960-cb002 it was 0.73 °C. In addition, the “thermal shift delta Tm” value with LOC_OS01G39600-cb002 was 0.91 °C; in the assay with LOC_OS01G48390-cb002, 1.28 °C; in the assay on LOC_OS01G51400-cb002, 0.51 °C; with LOC_OS01G52050-cb004 it was 0.87 °C.
In the case of `O=c1cc(N2CCOCC2)oc2c(-c3ccccc3)cccc12`, the “thermal shift delta Tm” value was 1.06 °C with LOC_OS01G01410-cb001; -0.94 °C in the assay with LOC_OS01G02750-cb003; 3.69 °C in the assay with LOC_OS01G10900-cb004; 0.14 °C with LOC_OS01G13800-cb001; 0.93 °C in the assay with LOC_OS01G14860-cb001; 0.79 °C with LOC_OS01G21960-cb002. Besides, the “thermal shift delta Tm” value with LOC_OS01G39600-cb002 worked out at 0.29 °C; in the assay with LOC_OS01G48390-cb002, 1.24 °C; in the assay on LOC_OS01G51400-cb002, 0.33 °C; in the assay on LOC_OS01G52050-cb004, 0.42 °C.
As to `CCn1c(-c2nonc2N)nc2c(C#CC(C)(C)O)ncc(OC[C@H]3CCCNC3)c21`, the “thermal shift delta Tm” value turned out to be 1.38 °C in the assay with LOC_OS01G01410-cb001; 0.87 °C in the assay on LOC_OS01G02750-cb003; 0.42 °C in the assay with LOC_OS01G10900-cb004; 0.37 °C in the assay on LOC_OS01G13800-cb001; 3.95 °C with LOC_OS01G14860-cb001; 0.53 °C in the assay with LOC_OS01G21960-cb002. In addition, the “thermal shift delta Tm” value was 0.32 °C with LOC_OS01G39600-cb002, 0.07 °C in the assay with LOC_OS01G48390-cb002, 0.09 °C with LOC_OS01G51400-cb002 and 0.04 °C in the assay on LOC_OS01G52050-cb004.
Turning to `C=CC(=O)Nc1ccc2ncnc(Nc3cccc(Br)c3)c2c1`, the “thermal shift delta Tm” value was 0.7 °C in the assay with LOC_OS01G01410-cb001; -0.16 °C in the assay with LOC_OS01G02750-cb003; -0.13 °C in the assay on LOC_OS01G10900-cb004; -0.18 °C in the assay with LOC_OS01G13800-cb001; 0.1 °C in the assay on LOC_OS01G14860-cb001; 0.15 °C in the assay on LOC_OS01G21960-cb002. Besides, the “thermal shift delta Tm” value in the assay on LOC_OS01G39600-cb002 was -12.2 °C; in the assay with LOC_OS01G48390-cb002, 0.59 °C; with LOC_OS01G51400-cb002, 0.29 °C; with LOC_OS01G52050-cb004, 0 °C.
For the compound `CN1CC[C@H](c2c(O)cc(O)c3c(=O)cc(-c4ccccc4Cl)oc23)[C@H](O)C1` [Flavopiridol (Alvocidib)], the “thermal shift delta Tm” value in the assay on LOC_OS01G01410-cb001 is 0.72 °C; with LOC_OS01G02750-cb003, 0.39 °C; in the assay with LOC_OS01G10900-cb004, 0.16 °C; in the assay with LOC_OS01G13800-cb001 it was 0.35 °C; in the assay with LOC_OS01G14860-cb001 it was 4.54 °C; with LOC_OS01G21960-cb002, 1.94 °C. The “thermal shift delta Tm” value in the assay with LOC_OS01G39600-cb002 is 1.37 °C; in the assay with LOC_OS01G48390-cb002, 0.03 °C; in the assay on LOC_OS01G51400-cb002 it was -0.2 °C; in the assay with LOC_OS01G52050-cb004, 0.8 °C.
In the case of `CC(C)N(CCC(=O)c1ccc2ccccc2c1)Cc1ccccc1`, the “thermal shift delta Tm” value with LOC_OS01G01410-cb001 was -0.06 °C; in the assay with LOC_OS01G02750-cb003, -5.16 °C; in the assay on LOC_OS01G10900-cb004 it was 1.63 °C; in the assay with LOC_OS01G13800-cb001, -1.25 °C; in the assay on LOC_OS01G14860-cb001 it was -0.01 °C; in the assay on LOC_OS01G21960-cb002, 0.24 °C. For the same compound, the “thermal shift delta Tm” value is -2.79 °C in the assay with LOC_OS01G39600-cb002, 0.53 °C with LOC_OS01G48390-cb002, -0.18 °C in the assay with LOC_OS01G51400-cb002 and -7.43 °C with LOC_OS01G52050-cb004.
`Cn1c(=O)c(Oc2ccc(F)cc2F)cc2cnc(NC(CCO)CCO)nc21`: the “thermal shift delta Tm” value stood at 0.37 °C in the assay on LOC_OS01G01410-cb001; 0.46 °C in the assay with LOC_OS01G02750-cb003; 1.21 °C in the assay with LOC_OS01G10900-cb004; 0.21 °C in the assay on LOC_OS01G13800-cb001; 0.44 °C in the assay on LOC_OS01G14860-cb001; 0.89 °C with LOC_OS01G21960-cb002. The “thermal shift delta Tm” value with LOC_OS01G39600-cb002 is 0.22 °C; in the assay on LOC_OS01G48390-cb002, -0.01 °C; with LOC_OS01G51400-cb002 it was -0.14 °C; in the assay on LOC_OS01G52050-cb004, 0.02 °C.
`CCn1c(=O)c(-c2ccc(Cl)cc2Cl)cc2cnc(Nc3ccc(N4CCNCC4)c(F)c3)nc21`: the “thermal shift delta Tm” value was 5.82 °C in the assay on LOC_OS01G01410-cb001; 1.71 °C with LOC_OS01G02750-cb003; 7.68 °C in the assay on LOC_OS01G10900-cb004; 0.11 °C with LOC_OS01G13800-cb001; 3.38 °C in the assay on LOC_OS01G14860-cb001; 0.97 °C in the assay with LOC_OS01G21960-cb002. Moreover, the “thermal shift delta Tm” value in the assay on LOC_OS01G39600-cb002 was 5.06 °C; in the assay with LOC_OS01G48390-cb002, 2.05 °C; in the assay on LOC_OS01G51400-cb002 it was -0.48 °C; in the assay on LOC_OS01G52050-cb004, 5.06 °C.
On to `N#Cc1c(NC(=O)c2cccc3ccccc23)sc2c1CCCC2` [JNK Inhibitor IX], for which the “thermal shift delta Tm” value in the assay on LOC_OS01G01410-cb001 is 0.03 °C; with LOC_OS01G02750-cb003, 1.54 °C; in the assay with LOC_OS01G10900-cb004, 0.06 °C; in the assay with LOC_OS01G13800-cb001, 0.52 °C; in the assay on LOC_OS01G14860-cb001, -0.15 °C; in the assay on LOC_OS01G21960-cb002, 0.78 °C. The “thermal shift delta Tm” value in the assay with LOC_OS01G39600-cb002 was -0.09 °C; in the assay with LOC_OS01G48390-cb002 it was -0.06 °C; with LOC_OS01G51400-cb002, 0.19 °C; in the assay on LOC_OS01G52050-cb004 it was -0.13 °C.

The record behind these values is the supplement of paper PMC9694430.
